The supplement of paper PMC6555819

Experiments:
Assay in all cases: PBM binding z-score (relative to random genomic background probes); higher = stronger binding; sequences stand for … in GC…GCGATTGACAGCGTAGAATGAAGG
[1] = system: RARb homodimer (NR concentration 270 nM)
Summary of the method: (§1)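 Ligand-free nuclear receptor dimers were bound for 1 h to custom Agilent 4×180K protein-binding microarrays. Detection used antibodies against each partner (one per run). Binding z-scores rest on regression-normalized fluorescence, with random background probes as the reference.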

[2] = system: RARg:RXRa (NR concentration 270 nM, RXRa partner concentration 90 nM)
Summary of the method: as §1

[3] = system: RARg homodimer (NR concentration 270 nM)
Summary of the method: as §1

[4] = system: RXRa DBDmut IVT, anti-RXR (DBD mutation: RXRa K156A/R161A, NR concentration 90 nM)
Summary of the method: as §1

[5] = system: RXRa homodimer (NR concentration 180 nM)
Summary of the method: as §1

[6] = system: THRa:RXRa (NR concentration 90 nM, RXRa partner concentration 90 nM)
Summary of the method: as §1

[7] = system: THRa homodimer (NR concentration 90 nM)
Summary of the method: as §1

[8] = system: VDR:RXRa (NR concentration 270 nM, RXRa partner concentration 90 nM)
Summary of the method: as §1

[9] = system: VDR homodimer (NR concentration 270 nM)
Summary of the method: as §1

| Sequence | PBM binding z-score [1] | PBM binding z-score [2] | PBM binding z-score [3] | PBM binding z-score [4] | PBM binding z-score [5] | PBM binding z-score [6] | PBM binding z-score [7] | PBM binding z-score [8] | PBM binding z-score [9] |
| --- | --- | --- | --- | --- | --- | --- | --- | --- | --- |
| CCTTACGGGTCACTCCAGATTATAGCATCGGAGT | 2.58 | 4.16 | 3.98 | 1.28 | 3.98 | 2.65 | 0.098 | 2.72 | 1.39 |
| CGTCCAAGGTCAAAGGTCAGTGACGAGATGACGG | 5.47 | 8.79 | 8.22 | 3.93 | 10.5 | 4.85 | 2.69 | 6.67 | 3.54 |
| ATACCAAGGTGATCGTGTGGTCGTTGATACTAAC | 0.584 | 0.298 | 0.273 | 0.0966 | 0.296 | 0.959 | 0.536 | 0.0148 | 0.0513 |
| ACTAGTTGGTCAGCTGAGGTCAGACACAATTCGG | 3.88 | 2.85 | 3.57 | 0.548 | 2.51 | 4.56 | 3.42 | 3.07 | 1.76 |
| TCGACTAGGTTAGGGGCATTCAGAATGGCGTCGA | 0.889 | 0.355 | 0.408 | 0.884 | 0.798 | 1.03 | 0.253 | 0.465 | 0.473 |
| TCTAGTTGGTCAAAGGTCACACCCTCGAAATGCG | 5.03 | 6.9 | 6.12 | 2.29 | 8.03 | 4.02 | 2.2 | 5.06 | 3.2 |
| GCTAATAGTTGAAAGGGCAACCGAATGATTCTCG | 2.13 | 1.68 | 1.44 | 0.805 | 1.76 | 0.716 | -0.4 | 0.767 | 0.235 |
| CATACAGGGTCAGCGAGGCCAGAGTAGGGACGGC | 3.42 | 4.59 | 4.23 | 1.89 | 4.45 | 3.58 | 1.01 | 5.93 | 2.49 |
| GCATATAGGTAATACAAGGTGAAAGGCCGATTGT | 1.08 | 0.593 | 0.747 | 0.113 | 0.895 | 4.07 | 0.753 | 0.402 | 0.114 |
| TGTCAAAGTTCAAAGATAACGTAAGTATCCACAC | 3.35 | 5.44 | 6.18 | 4.22 | 4.6 | 1.86 | -0.41 | 4.23 | 3.32 |
| CGAACTAGGTCATTGACAGGATAGTGAATAGTAA | 2.38 | 3.62 | 3.86 | 2.34 | 2.55 | 2.57 | 0.521 | 1.64 | 0.957 |
| CCTGCTAGGTCTTGGTCAGCTAATCTACAGTATG | 0.408 | -0.194 | -0.144 | 0.336 | -0.394 | -0.178 | -0.108 | -0.434 | -0.656 |
| AGTCAAAGTTCACTAGATAACGTAAGATTCAGCT | 3.55 | 4.97 | 5.79 | 3.76 | 3.84 | 1.46 | -0.386 | 3.5 | 3.35 |
| TAGCCTTGGTCAGATCGGGCCAGTATACGCTATA | -0.204 | -0.284 | 0.118 | -1.12 | -0.507 | 1.29 | -0.783 | -0.557 | -0.709 |
| ATATGTAGGTAAGCTGGGGTCATTCAGACTAGGC | 3.48 | 3.82 | 2.24 | 1.8 | 5.36 | 4.65 | 3.38 | 5.49 | 4.3 |
| ATATGTAGGTTATCGCGTCATTCAGTTTGCGCAT | 0.515 | 0.647 | 0.634 | 0.806 | 1.03 | 0.388 | 0.235 | 0.798 | 0.254 |
| GTCCCAAGGTGAATAGGTCGTTGATGAGTAGGCG | 2.13 | 2.88 | 1.42 | -0.179 | 1.67 | 2.06 | 0.76 | 0.855 | 0.582 |
| CCTTAAGGGTCACTGACAGGTTATAGCATTTGGA | 4.71 | 7.23 | 6.91 | 3.42 | 6.82 | 3.85 | 0.468 | 5 | 2.04 |
| AAGACAGGGTCACTAGGCCAGAGTAGGTACGAAT | 3.02 | 4.97 | 4.66 | 2.26 | 5.58 | 3.1 | 0.755 | 3.9 | 1.87 |
| CGTCCAAGGTCAAAGTCAGTGAAAGAGACTCGAA | 3.32 | 5.86 | 6.34 | 3.91 | 5.95 | 3.5 | 1.72 | 3.77 | 2.46 |
| CGAACTAGGTCATTGACAGGACACTGAATAGTAA | 2.8 | 4.6 | 3.84 | 2.58 | 2.46 | 3.03 | 1.06 | 2.52 | 1.18 |
| GCTTACGGGTCAAAGGGTATAGCATGAATAGAAT | 2.63 | 5.24 | 4.04 | 2.41 | 7.03 | 2.8 | -0.191 | 5.84 | 1.45 |
| TCTATTAGTTGAAGGGCAACCGACGAGTCCGTTT | 1.41 | 0.635 | 0.786 | 1.57 | 0.701 | 0.419 | 0.09 | 1.09 | 1.87 |
| CCAGACAGGTGCGAAGGTAACTCAGCCTCGATTA | -0.418 | -0.29 | -0.243 | 0.384 | -0.121 | -0.305 | -0.159 | -0.435 | -0.453 |
| CGAACGAGGGCATGAGTTAATAGCAAATGCCGAT | 0.53 | 1.2 | 1.61 | 2.14 | 0.895 | 1.13 | -0.42 | 0.731 | 1.02 |
| AGAATCAGGTTATACGTAGATCAGGGAAGAAAGT | 0.65 | 0.789 | 0.919 | 0.474 | 0.757 | 1.17 | 0.768 | 0.368 | 0.381 |

| Sequence | PBM binding z-score [1] | PBM binding z-score [2] | PBM binding z-score [3] | PBM binding z-score [4] | PBM binding z-score [5] | PBM binding z-score [6] | PBM binding z-score [7] | PBM binding z-score [8] | PBM binding z-score [9] |
| --- | --- | --- | --- | --- | --- | --- | --- | --- | --- |
| CGTCCAAGGTCAGACAGGTCAGTGAATGCCGAGT | 4.84 | 5.32 | 6.13 | 3.11 | 4.43 | 3.97 | 2.16 | 5.82 | 3.77 |
| ACTACTAGTTGACTTAGGGCAACCGATACGACGC | 0.824 | 0.463 | 0.625 | 0.495 | 0.508 | 1.32 | 0.683 | 0.191 | 0.273 |
| CCTACTGGGCGAAAGGTCATTGATTCCAATGCTC | 4.3 | 5.19 | 4.82 | 1.01 | 5.76 | 2.95 | 0.374 | 4.43 | 2 |
| GCTGCTAGGTCAACTGCTGGTCAGCTAAAGCTCG | 3.54 | 5.38 | 5.45 | 1.4 | 2.79 | 2.92 | 0.954 | 1.38 | -0.195 |
| GCTGTTAGTTGAAAGGGCAACCGAATGATTCTCG | 2.03 | 1.49 | 1.43 | 0.773 | 1.23 | 0.729 | -0.379 | 0.572 | -0.0381 |
| CGAACTAGGTCATCCAGGACATTGAATACATTGA | 3.11 | 3.95 | 4.63 | 2.66 | 2.95 | 3.87 | 2.27 | 5.52 | 3.47 |
| TCTGGTAGATCAACAGGAGGTTAAGAAAGATCGA | 0.385 | 0.66 | 0.298 | 0.299 | 0.827 | 0.849 | -0.374 | 0.61 | 0.00452 |
| TCATATAGGTACAGGTGAAAGTCGAACGATATGA | 0.469 | 0.866 | 0.834 | 0.797 | 1.07 | 0.566 | -0.52 | 0.846 | 0.343 |
| CGTACTGGGCCATTCAGAGGTCATTGATCATATG | 4.23 | 4.62 | 3.63 | 1.64 | 3.95 | 3.33 | 1.54 | 4.27 | 3.81 |
| CAAACGAGGGCATGAGTTGATAGCAAATGCCGAT | 0.782 | 1.53 | 1.79 | 2.13 | 1.29 | 1.56 | -0.234 | 1.58 | 1.62 |
| CGAACTAGGTCAGGGACAGTGAATCTCCGCACGC | 2.17 | 2.92 | 3.51 | 0.647 | 1.47 | 2.23 | 1.07 | 0.457 | -0.0543 |
| CAAACTAGGTCAAGAAAGGTCAAAGTCGAATGAC | 5.71 | 7.33 | 7.9 | 1.95 | 7.67 | 4.9 | 1.79 | 6.44 | 3.03 |
| CGACAAAGTTCAACTAAGGTAACGTAAAGCACGC | 4.21 | 5.63 | 6.69 | 4.18 | 4.41 | 5.06 | 1.57 | 4.67 | 3.79 |
| TAGCCTAGGTCATGGGCGAGTATACCACGCGAAC | 2.97 | 4.08 | 4.15 | 0.379 | 3.57 | 3.11 | 1.11 | 2.32 | 0.339 |
| ATCGAAAGGTCGAAGGCGAGTATACCCACCCGAA | 2.23 | 3.79 | 3.68 | 0.777 | 3.64 | 1.75 | -0.359 | 2.22 | 0.879 |
| CGAACTAGGTCATCCAAGACAGTGAATACATTGA | 2.81 | 4.15 | 4.88 | 2.42 | 3.45 | 2.84 | 0.947 | 2.57 | 1.06 |
| CCTAGTTGGTCAAGGTCACACAAGCTATAGGTAC | 4.53 | 4.81 | 4.89 | 2.26 | 4.88 | 4.19 | 3.83 | 4.38 | 3.72 |
| CCTAGCAGGCCAATCAGGGTCACTCAAGGCTTGA | 3.13 | 2.79 | 2.02 | 0.629 | 3.31 | 4.68 | 1.15 | 3.66 | 1.77 |
| TCGAGTAGGTTAGTCGGGGCATACAGCCAACATA | 0.452 | 0.28 | 0.255 | 0.235 | 0.45 | 1.02 | -0.188 | 1.74 | -0.0779 |
| TCTTGTAGATCAATAGAGATTAAGAAAGTGCGCT | -0.717 | 0.0195 | 0.0177 | 0.545 | 0.326 | -0.317 | -1.06 | 0.285 | -0.336 |
| TAGCCTAGGTCAGAGCGGGCCAGTATACGCTATA | 1.85 | 2.55 | 3.13 | -0.459 | 1.18 | 2.85 | -0.121 | 0.36 | -0.402 |
| ACTATTCGTTGAGACGAGGGCAACCGATAGGTTG | 1.26 | 0.489 | 0.81 | 0.393 | 0.523 | 1.33 | 0.648 | 0.454 | 0.643 |
| GCGACTGGGGCATCAGCATGTTACCATAACTTAA | 0.222 | 0.263 | 0.143 | 0.363 | 0.217 | 0.125 | -0.404 | -0.304 | -0.64 |
| CGAACTAGGTCATCCAGGACAGTCAATACATTGA | 3.04 | 4.11 | 5.21 | 2.72 | 3.39 | 3.81 | 2.01 | 4.83 | 2.52 |
| CGTCAAAGTTCAACCAAGGTAACGTAAAGCACGC | 4.13 | 5.85 | 6.21 | 4.5 | 4.98 | 5.14 | 1.18 | 4.77 | 4.3 |
